Data taken from the supplement of paper PMC6555819.

What was measured:
Test in all cases: PBM binding z-score (relative to random genomic background probes); higher = stronger binding; sequences stand for … in GC…GCGATTGACAGCGTAGAATGAAGG
[1] = system: RARb homodimer (NR concentration 270 nM)
Method in brief: (§1)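 Binding z-scores were set against random background probes. The data came from custom Agilent 4×180K protein-binding microarrays carrying double-stranded probes with 34-nt variable regions, incubated 1 h with ligand-free nuclear receptor dimers. Partner-specific antibodies detected binding, and scanned fluorescence was regression-normalized.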

[2] = system: RARg:RXRa (NR concentration 270 nM, RXRa partner concentration 90 nM)
Method in brief: as §1

[3] = system: RARg homodimer (NR concentration 270 nM)
Method in brief: as §1

[4] = system: RXRa DBDmut IVT, anti-RXR (DBD mutation: RXRa K156A/R161A, NR concentration 90 nM)
Method in brief: as §1

[5] = system: RXRa homodimer (NR concentration 180 nM)
Method in brief: as §1

[6] = system: THRa:RXRa (NR concentration 90 nM, RXRa partner concentration 90 nM)
Method in brief: as §1

[7] = system: THRa homodimer (NR concentration 90 nM)
Method in brief: as §1

[8] = system: VDR homodimer (NR concentration 270 nM)
Method in brief: as §1

Row | Sequence | PBM binding z-score [1] | PBM binding z-score [2] | PBM binding z-score [3] | PBM binding z-score [4] | PBM binding z-score [5] | PBM binding z-score [6] | PBM binding z-score [7] | PBM binding z-score [8]
1 | CAATCTAGGTCAAGAGGTCAAAGTCCGCTTCCCG | 5.66 | 8.19 | 7.48 | 2.79 | 8.19 | 4.5 | 2.95 | 5.19
2 | TCTTGTAGATCAGAGGTTAAGAAAGCCGAAGCCT | 0.579 | 0.522 | 0.221 | 0.653 | 1.5 | 0.868 | -0.337 | 0.103
3 | ATCGAAAGGTCGAGGTGGGTATAGAGAAAGGGAA | 3.07 | 4.26 | 4.29 | 1.35 | 4.24 | 2.64 | 0.668 | 1.09
4 | TCTTGTAGATCCAGCAGGTTAAGAAAGCCTGAGT | -0.0215 | -0.196 | -0.399 | 0.513 | 0.171 | 0.192 | -0.236 | -0.224
5 | CCTGCTAGATCATGGTCAGCTAATCTACAGTATG | -0.429 | -0.127 | 0.142 | 0.516 | -0.185 | -0.68 | -1.23 | -0.86
6 | AGTCAAAGTTCACTCGGTAACGTAAGATTCAGCT | 3.89 | 4.91 | 5.79 | 4.02 | 3.83 | 1.79 | -0.0176 | 4.11
7 | CGAAATAGGTCAGAACAGGACAGTGAAGGATGAT | 2.82 | 3.36 | 4.15 | 0.269 | 2.42 | 4.13 | 0.228 | 0.382
8 | AATACAGGTTCACTAGGCCAGAGTAGGTACGAAT | 1.25 | 1.84 | 1.4 | 4.16 | 2.15 | 1.12 | 0.232 | 4.64
9 | GCGACTGGGCCAAAGCAGGTTACCATAAGGTTGG | 0.333 | -0.0916 | -0.132 | -0.818 | -0.0243 | 1.82 | -0.598 | -0.503
10 | TCATATAGGTAAAGGTTAAAGTCGAACGATATGA | 2 | 2.68 | 2.28 | 1.27 | 3.91 | 1.81 | -0.146 | 0.675
11 | TCTATCAGTTGAAGGGCAACCGACGAGTCCGTTT | 1.44 | 0.695 | 0.748 | 1.11 | 0.849 | 0.16 | 0.0373 | 1.44
12 | TCTTGTAGATCAAAGGTTGAGAAAGCCGAAGCCT | 0.0942 | 0.326 | -0.192 | 0.518 | 1.08 | 0.142 | -0.747 | -0.223
13 | TCTTGTAGATCAATAGAGGTTAAGAATGTGCGCT | 1.06 | 0.814 | 0.559 | 0.783 | 1.38 | 2.15 | -0.391 | 0.277
14 | TAGCCTAGGTCATGGGCCAGTAAACCACGCGAAC | 2.99 | 4.38 | 5.19 | 0.473 | 3.77 | 3.25 | 1.12 | 0.514
15 | ACTATTAGTAGACTTAGGGCAACCGATACGACGC | 0.674 | 0.363 | 0.941 | 0.409 | 0.292 | 0.596 | 0.558 | 0.227
16 | GCATATAGGTAATACAGGGTGAAAGTCCGATTGT | 0.685 | 0.386 | 0.492 | 0.439 | 0.917 | 3.38 | 0.41 | 0.239
17 | CCCTACGGGTCACTCCAGGTTATAGCATCGGAGT | 3.22 | 4.52 | 4.67 | 0.434 | 4.72 | 4.94 | 0.457 | 1.79
18 | TAGCCTAGGTCATGCAGGGGCCAGTATAGAAAGC | 3.35 | 6.15 | 4.48 | 0.31 | 3.12 | 3.29 | 0.474 | 0.435
19 | TCTTGTAGATCACTAGAGGTTAAGAAAGTGCGCT | 1.33 | 0.919 | 0.66 | 0.477 | 1.6 | 2.43 | -0.317 | 0.162
20 | CCGAGTAGGTTGTGGGGCATTCAGGCAACGGTGA | 0.739 | -0.398 | -0.497 | -0.201 | -0.326 | 0.119 | 0.578 | 0.435
21 | TCTAGTTGGTCACGGAGGTCAAACACGACGGGTA | 4.53 | 5.24 | 5.02 | 1.28 | 5.47 | 3.78 | 2.02 | 3.62
22 | TAGGCTAGGTCATTCAGGGGCCAGTATAGAAAGC | 3.57 | 6.42 | 4.85 | 1.71 | 3.26 | 3.7 | 0.658 | 1.95
23 | GATACAGTGTCAGCTAGAGGCCAGAGTATGGAAA | 1.01 | 2.09 | 0.824 | -0.492 | 0.242 | 0.131 | -0.254 | -0.198
24 | TCTGGTAGATCAGCAGGTTAAGAAAGCTGGCCAA | -0.132 | -0.135 | -0.628 | 0.128 | 0.256 | 0.0552 | -0.418 | -0.56
25 | TCGAGTAGGTTACCAATGGGGCACTCAGCTTTCT | 0.601 | 1.21 | 0.434 | 0.0606 | 0.428 | 0.0127 | -0.648 | -0.704
26 | GATACAGGGTCAAGGCCAGAGGACGCGTATTGAT | 3.63 | 5.29 | 4.94 | 2.07 | 5.78 | 3.64 | 1.43 | 2.28
27 | CAAACTAGGTTACGAAAGGTCAAAGTCGAATGAC | 5 | 6.3 | 5.88 | 1.6 | 6.62 | 4.48 | 1.51 | 2.58
28 | TGTCAAAGTTCAAAGTTAACGTAAGTATCCACAC | 3.88 | 5.8 | 5.72 | 4.53 | 5.86 | 2.62 | 0.00571 | 4.02
